# Source: PubChem BioAssay (NCATS)
# Where “and” joins values, the source holds several entries; their conditions need not be identical. Equal entries are not always repeated. Results filed as inconclusive are left out. Calls of active or inactive are those of the source. Unless noted, calls follow the shape of the full dose curve.
# Legend:
# [1] = qHTS Assay for Lipid Storage Modulators (AID 1519); details: Drosophila S3 cells, BODIPY lipid droplet/cell ratio, laser cytometry, cells loaded with oleic acid; as to activity change, negative = inhibition: % is scaled to controls: 0 for no effect and ±100 for the full control effect
# Outline: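 Cells seeded at 5,000 per well were treated with compounds over a concentration series and loaded with oleic acid (400 uM, as added). Lipid droplet fluorescence (488 nm excitation, 500-530 nm channel) was read by laser-scanning cytometry and normalized to 20 uM Triacsin C.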
# [2] = Cell Viability - LYMP1-002 - Assay at 24 hr (AID 993; active = well fitted curve in the direction sought with a large enough effect; an effect the other way counts as inactive or inconclusive; also: % is scaled to controls: 0 for no effect and ±100 for the full control effect); details: LYMP1-002 lymphoblastoid cells viability; series mostly up to 92.2 µM
# Outline: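 Human lymphoblastoid LYMP1-002 cells, 2500/well in complete medium, were treated with compounds for 24 h at 37 C; intracellular ATP was read by CellTiter-Glo luminescence. AC50 values came from Hill-equation fits of qHTS concentration-response data.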
# [3] = Cell Viability - LYMP1-002 - Assay at 40 hr (AID 994; active = well fitted curve in the direction sought with a large enough effect; an effect the other way counts as inactive or inconclusive;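 also: 0% = DMSO only and full inhibition = 92 µM tetraoctylammonium bromide; nearly all actives have a fitted effect of over 60% in size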); details: LYMP1-002 lymphoblastoid cell viability; series mostly up to 92.2 µM
# Outline: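 Human lymphoblastoid cells, 2500/well in complete medium, were preincubated 5 hr at 37 C, then exposed to compounds for 40 hr at 37 C. Intracellular ATP was read by CellTiter-Glo luminescence after 30 min at room temperature; AC50 from Hill-equation fits.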
# [4] = target: alpha-glucosidase (Oryza sativa, rice) (UniProt Q653V4); assay: Counterscreen for Glucocerebrosidase Inhibitors: qHTS Assay for Rice alpha-Glucosidase at pH 5.0 (AID 997; active = well fitted curve in the direction sought with a large enough effect; an effect the other way counts as inactive or inconclusive;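 also: 0% = full activity with enzyme and -100% = basal without enzyme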); details: rice alpha-glucosidase enzyme activity; series mostly up to 76.9 µM
# Outline: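 Rice alpha-glucosidase (4 nM final) with 400 uM 4-methylumbelliferyl-alpha-D-glucopyranoside in citrate buffer pH 5.0, 20 min at room temperature, stopped at pH 10; fluorescence 365/440 nm, compounds 0.7 nM–77 uM, AC50 from Hill fits.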
# [5] = target: DNA repair nuclease/redox regulator APEX1 (Homo sapiens) (UniProt P27695); assay: qHTS Validation Assay for Inhibitors of the Human Apurinic/apyrimidinic Endonuclease 1 (APE1) (AID 1705; active = well fitted curve in the direction sought with a large enough effect; an effect the other way counts as inactive or inconclusive;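 also: TAMRA fluorescence gain over two minutes as APE1 cuts a quenched THF abasic duplex; % is scaled to controls: 0 for no effect and ±100 for the full control effect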); details: purified APE1 endonuclease activity, fluorescence, titration; series mostly up to 57.1 µM
# Sequence of DNA repair nuclease/redox regulator APEX1 (Homo sapiens) (P27695 whole entry, looked up): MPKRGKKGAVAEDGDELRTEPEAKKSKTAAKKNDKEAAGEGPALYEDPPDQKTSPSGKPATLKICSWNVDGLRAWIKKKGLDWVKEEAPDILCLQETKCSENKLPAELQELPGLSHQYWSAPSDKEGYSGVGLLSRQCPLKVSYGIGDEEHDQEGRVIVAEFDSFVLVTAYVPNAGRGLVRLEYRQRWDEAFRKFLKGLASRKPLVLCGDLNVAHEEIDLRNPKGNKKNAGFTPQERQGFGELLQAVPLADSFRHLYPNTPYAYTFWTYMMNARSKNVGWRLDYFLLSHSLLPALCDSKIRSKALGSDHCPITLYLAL
# Outline: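 Activity read as rising fluorescence (598 nm emission, 525 nm excitation) from incision of a TAMRA/BHQ-2 duplex carrying a THF abasic site (50 nM). Compound and enzyme sat 15 min at RT before substrate start; signal change between first and third 60-s reads.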
# [6] = Counterscreen for APE1 Inhibitors: Fluorescent Dye Displacement Validation Assay (AID 1707; active = well fitted curve in the direction sought with a large enough effect; an effect the other way counts as inactive or inconclusive;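 also: plate controls were ThO with dsDNA and no compound for no effect and ThO without dsDNA for full effect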); details: fluorescent dye displacement from DNA; series mostly up to 57.1 µM
# Outline: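 Assay buffer: Tris-HCl pH7.5 with 50mM NaCl, 2 mM MgCl2, 0.01% Tween-20. Dye 250 nM, duplex 50 nM final. Readout: decrease in ThO endpoint fluorescence, 480 nm excitation, 540 nm emission.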
# [7] = target: Endonuclease 4 (Escherichia coli (strain K12)) (UniProt P0A6C1); assay: Counterscreen for APE1 Inhibitors: qHTS Validation Assay for Inhibitors of Endonuclease IV (AID 1708; active = well fitted curve in the direction sought with a large enough effect; an effect the other way counts as inactive or inconclusive; also: % is scaled to controls: 0 for no effect and ±100 for the full control effect); details: E. coli endonuclease IV, DNA cleavage fluorescence; series mostly up to 57.1 µM
# Outline: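 Cleavage of a quenched abasic-site DNA duplex (50 nM, 5'-TAMRA, 3'-BHQ-2) by 2 nM enzyme is followed as fluorescence increase. Compounds are preincubated with enzyme 15 min at room temperature before substrate addition.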
# [8] = qHTS for differential inhibitors of proliferation of Plasmodium falciparum line 7G8 (AID 1815; active = well fitted curve in the direction sought with a large enough effect; an effect the other way counts as inactive or inconclusive;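 also: parasite growth measured after three days of incubation; plate controls were vehicle wells for no effect and reference inhibitor wells for full effect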); details: Plasmodium falciparum 7G8 proliferation inhibition; series mostly up to 28.7 µM
# [9] = qHTS for differential inhibitors of proliferation of Plasmodium falciparum line GB4 (AID 1816; active = well fitted curve in the direction sought with a large enough effect; an effect the other way counts as inactive or inconclusive;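 also: parasite growth measured after 72 h incubation; 0% = vehicle DMSO and -100% = reference inhibitor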); details: series mostly up to 28.7 µM
# [10] = qHTS for differential inhibitors of proliferation of Plasmodium falciparum line 3D7 (AID 1876; active = well fitted curve in the direction sought with a large enough effect; an effect the other way counts as inactive or inconclusive;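 also: parasite growth measured after three days of culture; 0% = vehicle wells and -100% = reference inhibitor wells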); details: P. falciparum 3D7 proliferation inhibition; series mostly up to 28.7 µM
# [11] = measured here: cell count channel max response
# [12] = measured here: lipid channel max response
smiles,measurement,setting,value
CN(N=O)C(=O)N[C@H]1C(O)OC(CO)[C@@H](O)[C@H]1O (stereo partly specified),"activity change, negative = inhibition",[1]; at 57.5 µM (top of the series),-2.09% (inactive)
same,max response,[1]; [11],10.4%
same,max response,[1]; [12],8.35%
Cc1ccc(O)c(C(CCN(C(C)C)C(C)C)c2ccccc2)c1 (stereo unspecified),"activity change, negative = inhibition",[1]; at 57.5 µM (top of the series),7.57% (inactive)
same,max response,[1]; [11],3.1%
same,max response,[1]; [12],8.45%
Nc1nc2c(c(=O)[nH]1)N(C=O)[C@H](CNc1ccc(C(=O)N[C@@H](CCC(=O)O)C(=O)O)cc1)CN2,"activity change, negative = inhibition",[1]; at 25.7 µM (top of the series),-2.58% (inactive)
same,max response,[1]; [11],-9.43%
same,max response,[1]; [12],-11.6%
Cc1cc(O)c2c(c1)C(=O)c1cccc(O)c1C2=O,outcome,[2],inactive
same,outcome,[3],inactive
same,"activity change, negative = inhibition",[1]; at 57.5 µM (top of the series),5.96% (inactive) and -4.1% (inactive)
same,max response,[1]; [11],3.86% and 2.84%
same,max response,[1]; [12],13.4% and 1.16%
COc1ccc2c(c1OC)C(=O)OC2[C@H]1c2c(cc3c(c2OC)OCO3)CCN1C (stereo partly specified),outcome,[4],inactive
same,"activity change, negative = inhibition",[1]; at 25.7 µM (top of the series),0.244% (inactive)
same,max response,[1]; [11],-11.8%
same,max response,[1]; [12],-9.72%
COc1cc2c(cc1O)CCC1C2CC[C@@]2(C)C1CC[C@@H]2O (stereo partly specified),"activity change, negative = inhibition",[1]; at 57.5 µM (top of the series),-1.86% (inactive)
same,max response,[1]; [11],18.4%
same,max response,[1]; [12],18.6%
CN(C)CC[C@H](c1ccc(Cl)cc1)c1ccccn1,outcome,[4],inactive
same,"activity change, negative = inhibition",[1]; at 25.7 µM (top of the series),-0.988% (inactive)
same,max response,[1]; [11],4.39%
same,max response,[1]; [12],4.57%
N=c1ccn2c(n1)O[C@H]1[C@@H](O)[C@@H](CO)O[C@H]12,outcome,[5],inactive
same,outcome,[6],inactive
same,outcome,[7],inactive
same,outcome,[8],inactive
same,outcome,[9],inactive
same,outcome,[10],inactive
c1coc(CNc2ncnc3nc[nH]c23)c1,"activity change, negative = inhibition",[1]; at 25.7 µM (top of the series),1.26% (inactive)
same,"activity change, negative = inhibition",[1]; at 57.5 µM (top of the series),6.17% (inactive)
same,max response,[1]; [11],-19.4% and 15.6%
same,max response,[1]; [12],-19.1% and 25.8%
CC(Cc1ccc(O)c(O)c1)(NN)C(=O)O (stereo unspecified),"activity change, negative = inhibition",[1]; at 57.5 µM (top of the series),4.17% (inactive)
same,max response,[1]; [11],0.886%
same,max response,[1]; [12],8.76%
COc1ccc([C@@H]2CNC(=O)C2)cc1OC1CCCC1,"activity change, negative = inhibition",[1]; at 25.7 µM (top of the series),-2.44% (inactive)
same,max response,[1]; [11],-4.18%
same,max response,[1]; [12],-7.27%
